Experiments:
Test in all cases: universal protein binding microarray (PBM); transcription factors of Arabidopsis thaliana; high values mean tight binding
Details in all cases: protein: recombinant; tags: GST; chain copies: 2; dsDNA, one strand shown
GST-ANAC092(1-176) = biological target: T1, GST-ANAC092(1-176) (Arabidopsis thaliana, UniProt Q9FKA0 1-176)
T1 sequence: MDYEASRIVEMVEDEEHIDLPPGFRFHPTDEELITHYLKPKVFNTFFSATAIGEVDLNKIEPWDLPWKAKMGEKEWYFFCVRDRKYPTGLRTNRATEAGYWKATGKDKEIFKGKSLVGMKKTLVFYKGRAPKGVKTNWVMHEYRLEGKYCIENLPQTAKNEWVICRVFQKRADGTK
Outline: (§1)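 Binding is expressed as the normalised enrichment score (E-score). Proteins carrying a GST tag, whether NAC-domain, full-length or DNA-binding-domain forms, were induced in cells, and zinc acetate was added for zinc-finger proteins. After purification on glutathione–Sepharose 4B and quantification by A280 or anti-GST western blot, each was applied in duplicate at 200 to 500 nM final to custom all-10-mer Agilent 4 × 180K arrays made double-stranded by primer extension. Gapped and ungapped 8-mers were scored.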

GST-ANAC019 NAC domain = biological target: T2, GST-ANAC019 NAC domain (Arabidopsis thaliana, UniProt Q9C932 14-162)
T2 sequence: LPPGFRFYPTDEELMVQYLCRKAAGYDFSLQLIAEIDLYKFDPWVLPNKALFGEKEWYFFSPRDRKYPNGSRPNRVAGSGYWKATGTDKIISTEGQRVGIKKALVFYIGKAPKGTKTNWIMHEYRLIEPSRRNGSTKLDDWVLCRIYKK
Outline: as §1

GST-ANAC055(1-171) = biological target: T3, GST-ANAC055(1-171) (Arabidopsis thaliana, UniProt Q9LDY8 1-171)
T3 sequence: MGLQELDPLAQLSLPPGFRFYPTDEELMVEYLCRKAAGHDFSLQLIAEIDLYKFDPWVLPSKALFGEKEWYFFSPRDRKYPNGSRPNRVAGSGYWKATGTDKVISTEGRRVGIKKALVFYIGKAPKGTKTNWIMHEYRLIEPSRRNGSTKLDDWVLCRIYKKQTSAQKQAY
Outline: as §1

GST-ATAF1 NAC domain = biological target: T4, GST-ATAF1 NAC domain (Arabidopsis thaliana, UniProt Q39013 7-158)
T4 sequence: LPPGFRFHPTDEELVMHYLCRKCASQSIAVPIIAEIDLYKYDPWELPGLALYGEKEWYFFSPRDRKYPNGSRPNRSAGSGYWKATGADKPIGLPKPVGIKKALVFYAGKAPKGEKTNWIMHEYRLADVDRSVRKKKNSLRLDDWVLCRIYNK
Outline: as §1

[1] = biological target: T5, GST-ANAC092(1-285) full length (Arabidopsis thaliana, UniProt Q9FKA0 1-285)
T5 sequence: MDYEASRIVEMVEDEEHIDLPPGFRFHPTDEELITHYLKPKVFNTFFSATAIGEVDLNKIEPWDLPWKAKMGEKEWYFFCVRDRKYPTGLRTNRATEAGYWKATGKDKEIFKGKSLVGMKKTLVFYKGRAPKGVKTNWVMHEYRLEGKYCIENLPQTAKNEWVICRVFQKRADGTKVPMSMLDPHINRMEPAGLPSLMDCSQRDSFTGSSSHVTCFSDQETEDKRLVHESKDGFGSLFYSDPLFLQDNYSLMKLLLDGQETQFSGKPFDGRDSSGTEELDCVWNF
Outline: as §1

GST-NAP(1-166) = biological target: T6, GST-NAP(1-166) (Arabidopsis thaliana, UniProt O49255 1-166)
T6 sequence: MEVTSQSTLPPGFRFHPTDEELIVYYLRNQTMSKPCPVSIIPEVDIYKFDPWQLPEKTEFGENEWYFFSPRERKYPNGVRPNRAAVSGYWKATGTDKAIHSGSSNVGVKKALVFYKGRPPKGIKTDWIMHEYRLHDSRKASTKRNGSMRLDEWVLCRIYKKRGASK
Outline: as §1

GST-NST2(1-184) = biological target: T7, GST-NST2(1-184) (Arabidopsis thaliana, UniProt Q9M274 1-184)
T7 sequence: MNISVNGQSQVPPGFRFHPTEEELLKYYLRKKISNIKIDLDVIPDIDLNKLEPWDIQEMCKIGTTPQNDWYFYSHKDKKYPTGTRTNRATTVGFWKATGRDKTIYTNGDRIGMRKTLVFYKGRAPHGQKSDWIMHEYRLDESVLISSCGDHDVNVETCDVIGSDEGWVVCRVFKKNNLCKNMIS
Outline: as §1

GST-SND1(1-203) = biological target: T8, GST-SND1(1-203) (Arabidopsis thaliana, UniProt Q9LPI7 1-203)
T8 sequence: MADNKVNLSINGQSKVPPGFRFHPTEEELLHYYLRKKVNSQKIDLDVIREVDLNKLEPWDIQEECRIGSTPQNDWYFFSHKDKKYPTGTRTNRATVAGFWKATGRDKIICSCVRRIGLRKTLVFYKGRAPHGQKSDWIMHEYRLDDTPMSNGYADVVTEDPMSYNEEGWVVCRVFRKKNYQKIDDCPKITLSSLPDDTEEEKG
Outline: as §1

GST-VND3 NAC domain = biological target: T9, GST-VND3 NAC domain (Arabidopsis thaliana, UniProt Q9FH59 12-162)
T9 sequence: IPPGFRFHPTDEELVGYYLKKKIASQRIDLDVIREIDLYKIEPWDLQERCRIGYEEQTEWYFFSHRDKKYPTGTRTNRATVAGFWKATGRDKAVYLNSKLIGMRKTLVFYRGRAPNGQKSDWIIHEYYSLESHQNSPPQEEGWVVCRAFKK
Outline: as §1

GST-VND7 NAC domain = biological target: T10, GST-VND7 NAC domain (Arabidopsis thaliana, UniProt Q9C8W9 9-158)
T10 sequence: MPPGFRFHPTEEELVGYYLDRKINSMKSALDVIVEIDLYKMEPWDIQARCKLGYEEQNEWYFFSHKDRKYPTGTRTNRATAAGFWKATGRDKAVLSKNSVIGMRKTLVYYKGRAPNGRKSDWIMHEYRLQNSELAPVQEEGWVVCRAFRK
Outline: as §1

GST-NTL8 NAC domain = biological target: T11, GST-NTL8 NAC domain (Arabidopsis thaliana, UniProt Q9XIN7 14-156)
T11 sequence: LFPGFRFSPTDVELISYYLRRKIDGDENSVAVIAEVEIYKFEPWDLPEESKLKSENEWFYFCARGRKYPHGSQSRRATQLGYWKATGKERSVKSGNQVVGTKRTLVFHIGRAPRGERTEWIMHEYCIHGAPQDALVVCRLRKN
Outline: as §1

| Sequence | binding signal (GST-ANAC092(1-176)) [E-score] | binding signal (GST-ANAC019 NAC domain) [E-score] | binding signal (GST-ANAC055(1-171)) [E-score] | binding signal (GST-ATAF1 NAC domain) [E-score] | binding signal [1] [E-score] | binding signal (GST-NAP(1-166)) [E-score] | binding signal (GST-NST2(1-184)) [E-score] | binding signal (GST-SND1(1-203)) [E-score] | binding signal (GST-VND3 NAC domain) [E-score] | binding signal (GST-VND7 NAC domain) [E-score] | binding signal (GST-NTL8 NAC domain) [E-score] |
| --- | --- | --- | --- | --- | --- | --- | --- | --- | --- | --- | --- |
| GTACGGAA | 0.349 | 0.458 | 0.43 | 0.369 | 0.376 | 0.396 | 0.138 | 0.221 | 0.42 | 0.425 | – |
| CACACGTC | 0.33 | 0.214 | 0.221 | 0.248 | 0.405 | 0.172 | 0.079 | 0.157 | 0.199 | 0.176 | – |
| GTGGCGTA | 0.439 | 0.148 | 0.144 | 0.235 | 0.459 | 0.0567 | 0.3 | 0.471 | 0.138 | 0.0712 | – |
| AGCGTGTA | 0.418 | 0.0634 | 0.112 | 0.136 | 0.436 | 0.198 | 0.22 | 0.274 | 0.129 | 0.163 | – |
| GACGTGTA | 0.409 | 0.354 | 0.341 | 0.291 | 0.437 | 0.327 | 0.193 | 0.229 | 0.354 | 0.338 | – |
| CACGGCAG | 0.39 | 0.457 | 0.403 | 0.307 | 0.426 | 0.227 | 0.0722 | 0.11 | 0.412 | 0.384 | – |
| ATGGCGTG | 0.443 | 0.196 | 0.138 | 0.17 | 0.456 | 0.161 | 0.227 | 0.249 | 0.151 | 0.155 | – |
| ACGGCACC | 0.406 | 0.425 | 0.358 | 0.375 | 0.452 | 0.381 | 0.0937 | 0.237 | 0.318 | 0.333 | – |
| ACGTAAAC | 0.397 | 0.427 | 0.355 | 0.321 | 0.43 | 0.368 | 0.317 | 0.404 | 0.402 | 0.266 | – |
| ACGTTAAC | 0.421 | 0.257 | 0.228 | 0.227 | 0.438 | 0.218 | 0.27 | 0.412 | 0.209 | 0.207 | – |
| GCGTGTTA | 0.415 | 0.214 | 0.174 | 0.141 | 0.432 | 0.227 | 0.178 | 0.199 | 0.212 | 0.113 | – |
| CACGCCAC | 0.481 | 0.33 | 0.268 | 0.293 | 0.488 | 0.292 | 0.298 | 0.386 | 0.168 | 0.271 | – |
| ATACACGC | 0.39 | 0.19 | 0.185 | 0.21 | 0.423 | 0.256 | 0.167 | 0.0978 | 0.167 | 0.0693 | – |
| ATTACGCA | 0.35 | 0.168 | 0.276 | 0.206 | 0.37 | 0.282 | 0.292 | 0.431 | 0.265 | 0.253 | – |
| ACGGAACA | 0.224 | 0.418 | 0.418 | 0.304 | 0.289 | 0.336 | 0.166 | 0.217 | 0.352 | 0.409 | – |
| ACGGCAAT | 0.298 | 0.409 | 0.375 | 0.283 | 0.366 | 0.236 | 0.286 | 0.226 | 0.3 | 0.317 | 0.188 |
| GTGCCGTA | 0.427 | 0.467 | 0.432 | 0.413 | 0.449 | 0.412 | 0.263 | 0.377 | 0.443 | 0.453 | 0.102 |
| AACACGCA | 0.469 | 0.415 | 0.345 | 0.315 | 0.477 | 0.386 | 0.263 | 0.335 | 0.346 | 0.34 | – |
| TACGGCAA | 0.409 | 0.409 | 0.363 | 0.381 | 0.422 | 0.362 | 0.212 | 0.381 | 0.417 | 0.419 | 0.192 |
| CACGTTAC | 0.467 | 0.241 | 0.293 | 0.287 | 0.476 | 0.221 | 0.328 | 0.432 | 0.319 | 0.275 | 0.0995 |
| AAATACGT | 0.196 | 0.226 | 0.244 | 0.346 | 0.35 | 0.29 | 0.209 | 0.21 | 0.408 | 0.263 | 0.101 |
| CGTACGCA | 0.392 | 0.359 | 0.328 | 0.291 | 0.433 | 0.365 | 0.24 | 0.32 | 0.378 | 0.341 | 0.0905 |
| ACGCAACG | 0.46 | 0.327 | 0.23 | 0.27 | 0.463 | 0.387 | 0.3 | 0.461 | 0.278 | 0.316 | 0.113 |
| AACACGTT | 0.375 | 0.262 | 0.284 | 0.228 | 0.426 | 0.259 | 0.222 | 0.202 | 0.281 | 0.203 | 0.132 |
| GACACGCA | 0.43 | 0.358 | 0.275 | 0.304 | 0.455 | 0.283 | 0.0949 | 0.242 | 0.208 | 0.318 | 0.0711 |
| CCACACGC | 0.4 | 0.242 | 0.15 | 0.155 | 0.436 | 0.169 | 0.144 | 0.213 | 0.163 | 0.181 | 0.0869 |
| ATACGGAA | 0.33 | 0.436 | 0.394 | 0.332 | 0.399 | 0.372 | 0.223 | 0.219 | 0.371 | 0.38 | 0.0989 |
| CACGGAAC | 0.397 | 0.48 | 0.466 | 0.397 | 0.425 | 0.414 | 0.175 | 0.0702 | 0.446 | 0.478 | 0.127 |
| ACGGAACC | 0.361 | 0.454 | 0.446 | 0.38 | 0.4 | 0.461 | 0.12 | 0.235 | 0.382 | 0.435 | 0.172 |

— article PMC4081100, “A DNA-binding-site landscape and regulatory network analysis for NAC transcription factors in Arabidopsis thaliana”
